Measured values taken from PubChem BioAssay AID2242 (National Center for Advancing Translational Sciences (NCATS), 2010).
Among all 200,000 compounds or so, about 720 (0.36%) were called active. Not shown: some 8% with an inconclusive outcome. The call rests on the fitted dose curve; in most records, active means well fitted activation curve with a large enough effect; inconclusive means small, poorly fitted or top-dose-only effect, or effect the other way, or another doubt; inactive means flat fitted curve, though single readings scatter. The list shows a part of the results.

Molecular target: Lysosomal alpha-glucosidase (Homo sapiens) (UniProt P10253)
Experiment: qHTS Assay for Activators of Human alpha-Glucosidase as a Potential Chaperone Treatment of Pompe Disease; further: nearly all actives have a fitted effect of over 80% in size;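 on activity change, positive = activation: 0% = no enzyme basal signal and 100% = uninhibited enzyme activity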
Conditions: purified enzyme, 4-MU-alpha-glucoside fluorescence, 20 min; series mostly up to 76.9 µM; activity change, positive = activation: at the top concentration
Outline: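 Compounds titrated up to 77 uM against 4 nM enzyme and 400 uM methylumbelliferyl substrate at room temperature, 20 min, pH 5.0. Basic stop, then 4-methylumbelliferone fluorescence (365/440 nm) normalized to no-enzyme and enzyme controls; Hill-equation AC50.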
Potency means the concentration at half of the fitted maximal effect.

| SMILES | Potency | activity change, positive = activation |
| --- | --- | --- |
| CC(=O)Oc1ccc2c(C)cc(=O)[nH]c2c1 | 20 µM (active) |  |
| CCOC(=O)c1cc2c(=O)n3ccccc3nc2n(CC2CCCO2)c1=NC(C)=O (stereo not drawn) | 35.5 µM (active) |  |
| CN(C)Cc1c(O)ccc2c3c(c(=O)oc12)CCCCC3 | 35.5 µM (active) |  |
| CC(C)(C)OC(=O)c1c(N)n(CCCN2CCCC2=O)c2nc3ccccc3nc12 | 31.6 µM (active) |  |
| O=c1oc2ccccc2cc1-c1nc2ccccc2o1 | 31.6 µM (active) |  |
| CCCn1c(=NC(C)=O)c(C(=O)OCC)cc2c(=O)n3ccccc3nc21 | 35.5 µM (active) |  |
| CCOC(=O)c1cc2ccc(OC)cc2oc1=O | 31.6 µM (active) |  |
| Cc1ccc(Cc2c(C)c(C#N)c3[nH]c4ccccc4n3c2=O)cc1 | 35.5 µM (active) |  |
| CCOC(=O)c1sc(-c2ccc(OC)cc2)cc1NC(C)=O | 28.2 µM (active) |  |
| Cc1ccc2nc3c(cc(C#N)c(=O)n3-c3nccs3)c(=O)n2c1 | 35.5 µM (active) |  |
| COc1ccc(C2C3=C(CCCC3=O)Nc3nc(-c4cc(OC)c(OC)c(OC)c4)nn32)cc1OC (stereo not drawn) | 35.5 µM (active) |  |
| CCCCNC(=O)CCC(=O)Nc1ccc2nc(N3CCCCC3)cc(C)c2c1 | 25.1 µM (active) |  |
| C=CCNc1oc(/C=C/c2ccccc2)nc1C#N | 35.5 µM (active) |  |
| COc1ccccc1[C@@H]1C(c2cccc(Cl)c2)=NN(c2ccc(Br)cc2)[C@H]1C(=O)N1CCOC1=O | 31.6 µM (active) |  |
| Cc1ccc2nc3c(cc(C#N)c(=O)n3CC3CCCO3)c(=O)n2c1 (stereo not drawn) | 3.98 µM (active) |  |
| O=C(NCCN1CCOCC1)c1cc2c(=O)n3ccccc3nc2n1Cc1ccccc1 | 35.5 µM (active) |  |
| O=c1c2ccccc2[nH]c2ccc(F)cc12 | 31.6 µM (active) |  |
| Cc1oc2cc(O)ccc2c(=O)c1Oc1ccc2ccccc2c1 | 39.8 µM (active) |  |
| Cc1cc(-c2nc3cccnc3s2)ccc1NS(=O)(=O)c1ccc2c(c1)OCCO2 | 35.5 µM (active) |  |
| CCCCCn1c(=O)[nH]c2cc(C(=O)O)ccc2c1=O | 35.5 µM (active) |  |
| Cn1c(-c2cc3ccc(OC(=O)C(C)(C)C)cc3oc2=O)nc2ccccc21 | 39.8 µM (active) |  |
| CC(C)CCNc1nc(-c2ccco2)c2c(c1C#N)CCCC2 | 31.6 µM (active) |  |
| CCCCn1c2nc3ccccc3nc2c2c(=O)n(-c3ccccc3)cnc21 | 35.5 µM (active) |  |
| Nc1ccc(-c2nc3ccc(N)cc3o2)cc1 | 35.5 µM (active) |  |
| O=C(O)c1cc2c(s1)-c1ccccc1OC2 | 31.6 µM (active) |  |

| SMILES | Potency | activity change, positive = activation |
| --- | --- | --- |
| Cc1c(C)c2cc(Cl)c(O)c(CN3CCCCC3)c2oc1=O | 14.1 µM (active) |  |
| Cc1cc(C)n(-c2nc3ccccc3[nH]c2=O)n1 | 39.8 µM (active) |  |
| CCOCCCn1c(=NC(C)=O)c(C#N)cc2c(=O)n3ccccc3nc21 | 31.6 µM (active) |  |
| CCN(CC)C(=O)c1cc2c(=O)n3ccccc3nc2s1 | 31.6 µM (active) |  |
| Cc1csc(NC(=O)c2ccccc2O)n1 | 39.8 µM (active) |  |
| CCN1c2ccccc2-c2nc3ccccc3n2C1c1ccco1 (stereo not drawn) | 35.5 µM (active) |  |
| CCCCOc1ccccc1C1C(C(=O)OC)=CN(CC)C=C1C(=O)OC | 35.5 µM (active) |  |
| Cc1c(C)c2cc(Cl)c(O)c(CN(C)C)c2oc1=O | 39.8 µM (active) |  |
| Cc1cccc(-c2cc3nc(-c4ccccc4)cc(N4CCC5(CC4)OCCO5)n3n2)c1 | 35.5 µM (active) |  |
| COC(=O)C1=CN(Cc2cccs2)C=C(C(=O)OC)C1c1cccc(OC)c1OC | 25.1 µM (active) |  |
| CCCN(CC(=O)Nc1ccc(Cl)cc1Cl)C(=O)/C=C/c1cc(OC)ccc1OC | 31.6 µM (active) |  |
| O=C1NC(c2ccco2)Nc2sc3c(c21)CCN(Cc1ccccc1)C3 (stereo not drawn) | 35.5 µM (active) |  |
| CCc1c(C)c2cc(Cl)c(O)c(CN3CCCCC3)c2oc1=O | 31.6 µM (active) |  |
| Cn1c(C(=O)N2CCc3ccccc3C2)cc2c(=O)n3ccccc3nc21 | 31.6 µM (active) |  |
| CCC(=O)N1N=C(c2ccc(NS(=O)(=O)CC)cc2)CC1c1ccc(C)cc1 (stereo not drawn) | 35.5 µM (active) |  |
| CCOP(=O)(OCC)c1nc(-c2cccc3ccccc23)oc1NCc1ccc(OC)cc1 | 35.5 µM (active) |  |
| CCCCC(NS(=O)(=O)c1ccc(C)cc1)C(=O)Oc1ccc2c3c(c(=O)oc2c1)CCC3 (stereo not drawn) | 31.6 µM (active) |  |
| CCN1CCN(C(c2cc3cc4c(cc3[nH]c2=O)OCO4)c2nnnn2C(C)(C)CC)CC1 (stereo not drawn) | 39.8 µM (active) |  |
| O=C(Cc1cc(=O)oc2cc(O)ccc12)NCC1CCC(C(=O)O)CC1 (stereo not drawn) | 35.5 µM (active) |  |
| COC(=O)C1=CN(C(C)C)C=C(C(=O)OC)C1c1cccc(OC)c1 | 28.2 µM (active) |  |
| Nc1c(Cl)cc(Cl)cc1C(=O)OCC(=O)N1CCOCC1 | 31.6 µM (active) |  |
| COc1cccc(-c2ccc(C#N)c(=O)[nH]2)c1 | 39.8 µM (active) |  |
| CCc1cc2c(CN3CCN(C)CC3)cc(=O)oc2cc1O | 35.5 µM (active) |  |
| CC1CCN(c2oc(-c3cccc4ccccc34)nc2C#N)CC1 | 25.1 µM (active) |  |
| Cc1cc(NCCCO)n2c(nc3ccccc32)c1C#N | 35.5 µM (active) |  |

| SMILES | Potency | activity change, positive = activation |
| --- | --- | --- |
| CN(C)CCCNS(=O)(=O)c1ccc(N2CCC(c3ccc(Cl)cc3)=N2)cc1 | 35.5 µM (active) |  |
| COc1ccc(-c2cn3cccnc3n2)cc1Br | 35.5 µM (active) |  |
| CCC(=O)Oc1ccc2c(C)c(Cl)c(=O)oc2c1 | 35.5 µM (active) |  |
| Cc1ccc(S(=O)(=O)Nc2ccc(-c3nc4ccc(C)cc4s3)cc2)cc1 | 35.5 µM (active) |  |
| CCOc1ccc2nc(N3CCOCC3)nc(C)c2c1 | 39.8 µM (active) |  |
| CN1CCCc2cc(C#N)c(=O)[nH]c21 | 39.8 µM (active) |  |
| CCOC(=O)c1cnc2sc3c(n2c1=O)CCCC3 | 39.8 µM (active) |  |
| O=C(c1cc2c(=O)n3ccccc3nc2s1)N1CCN(Cc2ccc3c(c2)OCO3)CC1 | 35.5 µM (active) |  |
| CC(C)Cn1c(N)c(S(=O)(=O)c2cccs2)c2nc3ccccc3nc21 | 25.1 µM (active) |  |
| CCn1cc(-c2ccnc3cc(C(=O)O)nn23)c(C)n1 | 39.8 µM (active) |  |
| O=c1oc2c(CN3CCN(CCO)CC3)c(O)ccc2cc1-c1ccccn1 | 31.6 µM (active) |  |
| CCOC(=O)/C(C#N)=C/c1cn(CCC(=O)O)nc1-c1ccc(Br)cc1 |  | 9.4e-05% (inactive) |
| Cc1cccn2c(=O)c3cc(C#N)c(=O)n(Cc4cccnc4)c3nc12 | 3.98 µM (active) |  |
| Cc1c(O)ccc2c3c(c(=O)oc12)CCCC3 | 35.5 µM (active) |  |
| O=C(O)c1cc(-c2ccccc2)nc2nc(N3CCCCC3)sc12 | 28.2 µM (active) |  |
| Cc1cc(N2CCOCC2)nc2cc(O)ccc12 | 28.2 µM (active) |  |
| Cc1ccc2cc3c(nc2c1)N(c1ccccc1)CC3 | 22.4 µM (active) |  |
| COCCNc1cc(C)c(C#N)c2nc3ccccc3n12 | 35.5 µM (active) |  |
| Cc1cc(C)[n+](-c2ccc(C(C)C)cc2)c2[nH]c(=O)[nH]c(=O)c12 | 35.5 µM (active) |  |
| CCOC(=O)c1cc2ccc(OC(=O)c3ccco3)cc2oc1=O | 35.5 µM (active) |  |
| Cc1c(O)c(CN2CCCCC2)cc2c3c(c(=O)oc12)CCC3 | 35.5 µM (active) |  |
| Cc1cc(N2CCC(C)CC2)nc2ccc(N3C(=O)CCC3=O)cc12 | 31.6 µM (active) |  |
| C=CCn1cc(-c2ccccc2)cc(C#N)c1=O | 35.5 µM (active) |  |
| Cc1cc(C)c2c(n1)nn1c(NCCOCCO)cc(C)nc21 | 35.5 µM (active) |  |
| CCCc1cc(=O)[nH]c(SCC(=O)c2cc(C)n(CCC)c2C)n1 | 39.8 µM (active) |  |

| SMILES | Potency | activity change, positive = activation |
| --- | --- | --- |
| Cc1ccc(-n2c(=O)c(C#N)cc3c(=O)n4ccccc4nc32)cc1 | 25.1 µM (active) |  |
| CCc1c(C)c2cc(Cl)c(O)c(CN(CC)CC)c2oc1=O | 35.5 µM (active) |  |
| COc1ccc(-c2n[nH]c(C(F)(F)F)c2-c2cc3ccccc3o2)c(O)c1 | 35.5 µM (active) |  |
| CCCCN(C)C(=O)CCC(=O)Nc1ccc2nc(N3CCOCC3)cc(C)c2c1 | 39.8 µM (active) |  |
| CCCc1cc(NCc2ccccn2)n2c(nc3ccccc32)c1C#N | 35.5 µM (active) |  |
| Cc1ccc(N(C)S(=O)(=O)c2cccc(C(=O)Oc3ccc4c(C)cc(=O)oc4c3)c2)cc1 | 31.6 µM (active) |  |
| CN(C)c1oc(/C=C/c2ccccc2)nc1C#N | 31.6 µM (active) |  |
| c1ccc(CCNc2ccnc3cc4ccccc4cc23)cc1 | 22.4 µM (active) |  |
| COC(=O)C1=CN(C2CC2)C=C(C(=O)OC)C1c1ccccc1OC | 35.5 µM (active) |  |
| CCOC(=O)c1cc2c(s1)-c1c(C)cccc1OC2 | 35.5 µM (active) |  |
| O=C(Nc1c2ccccc2nc2ccccc12)C(Cl)(Cl)Cl | 35.5 µM (active) |  |
| CCCCc1cc(=O)oc2c(CN3CCCC3)c(O)ccc12 | 31.6 µM (active) |  |
| CC1=C(C#N)C(c2cccnc2)C2=C(CCCC2=O)N1 (stereo not drawn) | 25.1 µM (active) |  |
| COCCn1c(-c2ccco2)nc2nc3ccccc3nc21 | 35.5 µM (active) |  |
| CC(=O)Nc1ccc(S(=O)(=O)NCC(=O)OCc2cc(=O)oc3ccc4ccccc4c23)cc1 | 35.5 µM (active) |  |
| COc1ccc2cc3cc(C(=O)NCCN4CCN(c5ccccc5F)CC4)oc3nc2c1 | 35.5 µM (active) |  |
| N#Cc1c(N)n(CCNC(=O)c2ccccc2)c2nc3ccccc3nc12 | 7.94 µM (active) |  |
| CSCCC(NC(C)=O)C(=O)Oc1ccc2c3c(c(=O)oc2c1)CCCC3 (stereo not drawn) | 35.5 µM (active) |  |
| CC(C)C(=O)Nc1c2c(nc3ccccc13)N(C)CC2 | 35.5 µM (active) |  |
| CC(=O)Oc1cc(OC(C)=O)c2c(C)cc(=O)oc2c1 | 35.5 µM (active) |  |
| CCS(=O)(=O)Nc1ccc(C2=NN(C(C)=O)C(c3cccs3)C2)cc1 (stereo not drawn) | 35.5 µM (active) |  |
| O=c1oc2c(CN3CCOCC3)c(O)c(Cl)cc2c2c1CCCC2 | 31.6 µM (active) |  |
| COC(=O)Cc1c(C)c2cc(Cl)c(OC(=O)c3ccco3)cc2oc1=O | 28.2 µM (active) |  |
